Results: PubChem BioAssay (NCI)
Compounds without any hit were thinned out: in the full panel of roughly 79,000, 15% have a hit. Calls of active or inactive are those of the source. Rule as the data show it: active = growth inhibition above about 70%; inactive = the rest.

Test: NCI Yeast Anticancer Drug Screen. Data for the rad50 strain (AID 155);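 also: 0% = growth of vehicle-only cultures of the same strain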
Conditions: S. cerevisiae rad50 strain growth inhibition; at 1.2 µM; stronger effect = higher value
Outline: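 DNA repair mutant yeast, compound exposure, growth read-out; inhibition is taken relative to vehicle.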

| SMILES | growth inhibition |
| --- | --- |
| CN(C)c1ccc(C2CC(C)(O)Oc3cc4c(cc32)OCO4)cc1 (stereo unspecified) | -1% (inactive) |
| O=P(NC1CCCCC1)(OCc1ccccc1)OCc1ccccc1 | 3% (inactive) |
| COc1oc(C(=O)NC2CCCCC2)c(-c2ccc(Cl)cc2)c1S(=O)(=O)c1ccccc1 | -29% (inactive) |
| C[Si](C)(C)/C=C/CCNC(C#N)c1ccccc1 (stereo unspecified) | -14% (inactive) |
| CCOc1ccc(NC(=O)C2=C(C)NC(C)=C(C(=O)Nc3ccc(OCC)cc3)C2c2cccc([N+](=O)[O-])c2)cc1 | -3% (inactive) |
| CN(C)CCOC1(Cc2ccc(F)cc2)CCC(C(C)(C)C)CC1 (stereo unspecified) | -10% (inactive) |
| CC1(C)CC(=O)C(/C=N/c2nc(-c3ccccc3)cs2)=C(O)C1 | -5% (inactive) |
| CC(=O)Nc1ccc2c(c1)Cc1cc(N=C3C=CC(=O)O3)ccc1-2 | 9% (inactive) |
| O=C1C=C(Cl)C(=O)C(c2ccc(Cl)cc2)=C1 | -4% (inactive) |
| CNCCCNc1c2ccccc2nc2cccc([N+](=O)[O-])c12 | 73% (active) |
| CCCCCCCCCCCC(O)S(=O)(=O)O (stereo unspecified) | 4% (inactive) |
| CC(C)OC(=O)c1ccc(CCc2cc(O)c(Br)cc2O)cc1 | 34% (inactive) |
| CCc1cc(O)c(Cl)c(C)c1Cl | -29% (inactive) |
| C(=Nc1ccc(-c2cc(-c3ccccc3)nc3ccc4ccccc4c23)cc1)c1ccccc1 | 23% (inactive) |
| CSc1nc(C)c(CCOC(C)=O)c(N=P(c2ccccc2)(c2ccccc2)c2ccccc2)n1 | 7% (inactive) |
| CS(=O)(=O)SCc1ccc([N+](=O)[O-])cc1 | 1% (inactive) |
| COC1=C(OC)C(=O)C(Sc2ccc3ccccc3c2)=CC1=O | -15% (inactive) |
| COc1nc2c(c(=O)n1C)N=C(c1ccccc1)[C@H](C(CC(=O)c1ccccc1)c1ccccc1)C(c1ccccc1)N2 (stereo partly specified) | 6% (inactive) |
| Cc1cc(-c2cc(C)c(O)c(C(C)(C)C)c2)cc(C(C)(C)C)c1O | -2% (inactive) |

| SMILES | growth inhibition |
| --- | --- |
| Nc1cc(N)c(N=Nc2cccc3c(S(=O)(=O)O)cccc23)cc1N=Nc1cc([N+](=O)[O-])ccc1O | 15% (inactive) |
| Nc1ccc(F)cc1S | -23% (inactive) |
| Brc1ccccc1-c1ncc(-c2ccccc2)o1 | -1% (inactive) |
| COc1cc(C2SCC(=O)N2c2ccc(-c3ccc(-n4c(-c5ccccc5)nc5ccccc5c4=O)cc3)cc2)ccc1O (stereo unspecified) | -4% (inactive) |
| Nc1ncnc2c1ncn2C1OC(CO)CC1O (stereo unspecified) | -9% (inactive) |
| COc1cc(CSc2ccc(O)cc2)cc(O)c1O | 3% (inactive) |
| CCOC(=O)C1N=[N+](c2ccccc2)C(=O)/C1=C\n1c(=S)[nH]c2ccc([N+](=O)[O-])cc21 (stereo unspecified) | -6% (inactive) |
| CNC(=O)OCc1c(COC(=O)NC)c2n(c1C)-c1ccc(OC)cc1CCC2 | -35% (inactive) |
| O=C(NNc1ccccc1)c1ccc(Cl)c(Cl)c1 | 2% (inactive) |
| C[C@]12CC[C@H](O)CC1=CC[C@@H]1C2CC[C@]2(C)C(=O)NC(=O)CC12 (stereo partly specified) | -16% (inactive) |
| CCCC/C=C/C(C)(C(=O)OCC)C(=O)OCC | -6% (inactive) |
| CCc1c(Cl)c(C)cc(O)c1Cl | -27% (inactive) |
| O=C(/C=C(/c1ccccc1)N1CCCCC1)c1ccccc1 | -1% (inactive) |
| CCCC(=O)Oc1ccc(/C=N/NC(N)=S)nc1 | -9% (inactive) |
| CCc1nc2ccc(NCCN(C)C)c3c(=O)c4ccccc4n1c23 | 46% (inactive) |
| Cc1sc2ccc3ccccc3c2[n+]1C | 7% (inactive) |
| COc1c(O)c(C=O)c(Br)c(C=O)c1O | 4% (inactive) |
| Cc1ccc(Cl)cc1NC(=O)OCCN(C)C(=O)Nc1cc(Cl)ccc1C | -26% (inactive) |
| Cc1nc2ccccc2nc1NNc1ccccc1 | -6% (inactive) |

Same assay, conditions: S. cerevisiae rad50 strain growth inhibition; at 3.7 µM; stronger effect = higher value

| SMILES | growth inhibition |
| --- | --- |
| CN(C)c1ccc(C2CC(C)(O)Oc3cc4c(cc32)OCO4)cc1 (stereo unspecified) | -2% (inactive) |
| O=P(NC1CCCCC1)(OCc1ccccc1)OCc1ccccc1 | 5% (inactive) |
| COc1oc(C(=O)NC2CCCCC2)c(-c2ccc(Cl)cc2)c1S(=O)(=O)c1ccccc1 | -2% (inactive) |
| C[Si](C)(C)/C=C/CCNC(C#N)c1ccccc1 (stereo unspecified) | -28% (inactive) |
| CCOc1ccc(NC(=O)C2=C(C)NC(C)=C(C(=O)Nc3ccc(OCC)cc3)C2c2cccc([N+](=O)[O-])c2)cc1 | -1% (inactive) |
| CN(C)CCOC1(Cc2ccc(F)cc2)CCC(C(C)(C)C)CC1 (stereo unspecified) | 6% (inactive) |
| CC1(C)CC(=O)C(/C=N/c2nc(-c3ccccc3)cs2)=C(O)C1 | -13% (inactive) |
| CC(=O)Nc1ccc2c(c1)Cc1cc(N=C3C=CC(=O)O3)ccc1-2 | 31% (inactive) |
| O=C1C=C(Cl)C(=O)C(c2ccc(Cl)cc2)=C1 | -1% (inactive) |
| CNCCCNc1c2ccccc2nc2cccc([N+](=O)[O-])c12 | 82% (active) |
| CCCCCCCCCCCC(O)S(=O)(=O)O (stereo unspecified) | 3% (inactive) |
| CC(C)OC(=O)c1ccc(CCc2cc(O)c(Br)cc2O)cc1 | 49% (inactive) |
| CCc1cc(O)c(Cl)c(C)c1Cl | -19% (inactive) |
| C(=Nc1ccc(-c2cc(-c3ccccc3)nc3ccc4ccccc4c23)cc1)c1ccccc1 | 24% (inactive) |
| CSc1nc(C)c(CCOC(C)=O)c(N=P(c2ccccc2)(c2ccccc2)c2ccccc2)n1 | -8% (inactive) |
| CS(=O)(=O)SCc1ccc([N+](=O)[O-])cc1 | 41% (inactive) |
| COC1=C(OC)C(=O)C(Sc2ccc3ccccc3c2)=CC1=O | 0% (inactive) |
| COc1nc2c(c(=O)n1C)N=C(c1ccccc1)[C@H](C(CC(=O)c1ccccc1)c1ccccc1)C(c1ccccc1)N2 (stereo partly specified) | 3% (inactive) |
| Cc1cc(-c2cc(C)c(O)c(C(C)(C)C)c2)cc(C(C)(C)C)c1O | -4% (inactive) |

| SMILES | growth inhibition |
| --- | --- |
| Nc1cc(N)c(N=Nc2cccc3c(S(=O)(=O)O)cccc23)cc1N=Nc1cc([N+](=O)[O-])ccc1O | 10% (inactive) |
| Nc1ccc(F)cc1S | -40% (inactive) |
| Brc1ccccc1-c1ncc(-c2ccccc2)o1 | -2% (inactive) |
| COc1cc(C2SCC(=O)N2c2ccc(-c3ccc(-n4c(-c5ccccc5)nc5ccccc5c4=O)cc3)cc2)ccc1O (stereo unspecified) | -1% (inactive) |
| Nc1ncnc2c1ncn2C1OC(CO)CC1O (stereo unspecified) | -3% (inactive) |
| COc1cc(CSc2ccc(O)cc2)cc(O)c1O | 6% (inactive) |
| CCOC(=O)C1N=[N+](c2ccccc2)C(=O)/C1=C\n1c(=S)[nH]c2ccc([N+](=O)[O-])cc21 (stereo unspecified) | -14% (inactive) |
| CNC(=O)OCc1c(COC(=O)NC)c2n(c1C)-c1ccc(OC)cc1CCC2 | -38% (inactive) |
| O=C(NNc1ccccc1)c1ccc(Cl)c(Cl)c1 | 5% (inactive) |
| C[C@]12CC[C@H](O)CC1=CC[C@@H]1C2CC[C@]2(C)C(=O)NC(=O)CC12 (stereo partly specified) | -19% (inactive) |
| CCCC/C=C/C(C)(C(=O)OCC)C(=O)OCC | -5% (inactive) |
| CCc1c(Cl)c(C)cc(O)c1Cl | -30% (inactive) |
| O=C(/C=C(/c1ccccc1)N1CCCCC1)c1ccccc1 | -1% (inactive) |
| CCCC(=O)Oc1ccc(/C=N/NC(N)=S)nc1 | -16% (inactive) |
| CCc1nc2ccc(NCCN(C)C)c3c(=O)c4ccccc4n1c23 | 49% (inactive) |
| Cc1sc2ccc3ccccc3c2[n+]1C | 27% (inactive) |
| COc1c(O)c(C=O)c(Br)c(C=O)c1O | 7% (inactive) |
| Cc1ccc(Cl)cc1NC(=O)OCCN(C)C(=O)Nc1cc(Cl)ccc1C | -34% (inactive) |
| Cc1nc2ccccc2nc1NNc1ccccc1 | -12% (inactive) |
